The values that follow come from PubChem BioAssay AID1259370 (Center for Chemical Genomics, University of Michigan, 2018).

The whole screen tested about 94,000 compounds, of which about 680 (0.72%) were called active. Cut-off read from the data, not from the text of the source: active = z-score above about 3.2; inactive = the rest. For the sample, actives were picked, then their nearest neighbours and some compounds at random.

This assay has as its target M-phase inducer phosphatase 2 (Homo sapiens) + Cyclin-dependent kinase 2 (Homo sapiens) + Cyclin-A2 (Homo sapiens) (UniProt P30305+P24941+P20248). Put plainly: primary biochemical HTRF screen for blockers of M-phase inducer phosphatase 2 binding to CDK2/cyclin A (AID 1259370). Particulars: HTRF CDC25B-CDK2/CyclinA binding, anti-His/anti-Flag; hits give high values. On the technique in general: Time-resolved FRET reads energy transfer from a long-lived donor to a nearby acceptor.
For the compound `COc1cccc(-c2cn3nc(C)sc3n2)c1`, the z-score was -1.51 (inactive).
On to `CCOC(=O)CNC(=O)N1CCCC1c1ccco1` (centres undefined), for which the z-score is -1.79 (inactive).
As for `O=c1c2cccnc2n(Cc2ccc(F)cc2)c(=O)n1Cc1ccco1`, the z-score was 0.9 (inactive).
With `C#CCSc1nc2c(c(=O)[nH]1)C(c1ccc(O)c(O)c1)CC(=O)N2` (centres undefined) the figure was 19 (active); with `CCOC(=O)N1CCC(C(N)=O)CC1`, -0.86 (inactive); with `Cc1nc(N)[nH]c(=O)c1Br`, 0.46 (inactive).
Consider `CCOC(=O)c1c(C)n(C)c2cc3c(cc12)OC(=O)C3(O)C(F)(F)F` (centres undefined), for which the z-score is -2.18 (inactive).
In the case of `Cc1nc(C)c(C(=O)Nc2nnc(CC(C)C)s2)s1`, the z-score is -0.08 (inactive).
For `O=C1CC(c2ccccc2)Sc2nc(-c3ccccc3)nn21` (centres undefined), the z-score is -0.15 (inactive).
For the compound `Cc1c(C)c2cc3c4c(oc3c(C)c2oc1=O)CCCC4`, the z-score is 0.16 (inactive).
The figure for `Nc1ncnc2nc(SCC(=O)NCc3ccco3)[nH]c12` is -1.28 (inactive); for `COc1ccc(-c2n[nH]c3c2C(c2cccc(Br)c2)NC3=O)cc1` (centres undefined) it is 0.39 (inactive).
Regarding `C=CCN(Cc1nc(-c2ccc(C)cc2)no1)S(=O)(=O)c1ccc(Br)cc1`, the z-score was -1.17 (inactive).
The figure for `C=C1c2cc(OCC)ccc2NC(=O)N1c1ccc(Cl)cc1` is -0.12 (inactive).
With `CC(C)S(=O)(=O)c1cscc1N/C=C(/C#N)C(=O)c1cccs1` the figure was 8.41 (active); with `COc1ccc(OC)c(C2CC(=O)N3CN(Cc4ccco4)CSC3=C2C#N)c1` (centres undefined), -3.58 (inactive).
As for `N#Cc1c(N)nc2c(c1-c1ccco1)CCCC2`, the z-score is 19.4 (active).
In the case of `O=C1c2cccc3cccc(c23)C(=O)N1c1cccc(O)c1`, the z-score is -0.15 (inactive).
The figure for `CCSc1nc(-c2ccc(Cl)cc2)c(C#N)c(=O)[nH]1` is -0.88 (inactive); for `Cc1nc(-n2cnc3ccccc32)c2c3c(sc2n1)CCC3` it is -2.24 (inactive); for `CC(=O)Oc1cc2c(C(=O)N3CCN(c4ccccc4)CC3)c(C)oc2c2ccccc12` it is 10.8 (active).
In the case of `CC(c1ccccc1)N1CSC2=C(C#N)C(c3ccc(Cl)cc3)CC(=O)N2C1` (centres undefined), the z-score was 1.37 (inactive).
Consider `CCN(CC)S(=O)(=O)c1nnc(NC(=O)C(C)C)s1`, for which the z-score was -1.69 (inactive).
The figure for `Cc1ccccc1-c1noc(-c2ccc(F)cc2)n1` is -0.49 (inactive).
As to `Cc1ccc(NS(=O)(=O)C2CCS(=O)(=O)C2)cc1Cl` (centres undefined), the z-score was -1.16 (inactive).
The figure for `NC(=O)C1CCN(C(=O)C(=O)c2c[nH]c3ccccc23)CC1` is -2.56 (inactive); for `O=C(/C=C/c1ccc(-c2ccccc2[N+](=O)[O-])o1)Nc1cc(Cl)c(Cl)cc1Cl` it is 3.71 (active).
In the case of `Cc1n[nH]c(=O)c2nn(-c3ccccc3)c(C)c12`, the z-score is 0.76 (inactive).
As to `CC1CC(C)CN(C(=O)C(=O)c2c[nH]c3ccccc23)C1` (centres undefined), the z-score is -1.24 (inactive).
On to `Cc1nn(C(C)C(=O)NCc2ccco2)c(=O)c2cc3occc3n12` (centres undefined), for which the z-score was -0.04 (inactive).
For the compound `Cc1ccc2nc(C3=C(O)CN(c4cc(Cl)ccc4C)C3=N)[nH]c2c1`, the z-score was -2.12 (inactive).
Consider `COc1cccc(OCC(O)Cn2c[n+](C)c3cc(C)c(C)cc32)c1` (centres undefined), for which the z-score was 0.54 (inactive).
On to `Cc1cc2c(c(=O)n1CC1CCCO1)C(c1cccc(Br)c1)C(C#N)=C(N)O2` (centres undefined), for which the z-score is -0.22 (inactive).
Consider `O=C(COc1ccc2c3c(c(=O)oc2c1)CCC3)OC1CCCCC1`, for which the z-score is -1.13 (inactive).
For `CCOc1ccc(OCCSc2nc3ccccc3n2CC(=O)O)cc1`, the z-score is -2.11 (inactive).
Regarding `Cc1ccc(CSc2nc(-c3ccccc3)c(C#N)c(=O)[nH]2)cc1`, the z-score is -0.77 (inactive).
With `COc1ccc2cc3c(N)nn(C(=O)Cn4c(=O)oc5ccccc54)c3nc2c1` the figure was -0.84 (inactive).
The figure for `CCOc1ccc(-c2cc(O)cc3sc(=O)oc23)cc1` is -1.8 (inactive); for `CCn1c(SCC(=O)Nc2c(C)cc(C)cc2C)nc2c(c1=O)SCC2` it is -0.71 (inactive).
As to `COc1cccc(C2CC(=O)N3CN(c4ccc(Br)cc4)CSC3=C2C#N)c1` (centres undefined), the z-score is 7.44 (active).
For `CC(C)c1ccc(C2c3c([nH][nH]c3=O)CC(C)(O)C2C(=O)OCc2ccccc2)cc1` (centres undefined), the z-score was -1.98 (inactive).
The figure for `O=C1c2cccnc2C(=O)N1c1ccc(-c2nc3ccccc3o2)cc1` is 1.03 (inactive); for `O=C(Nc1ccc(O)c(-c2nc3ccccc3s2)c1)C(c1ccccc1)c1ccccc1` it is -2.45 (inactive); for `COc1cccc(CC2C(=O)Nc3ccccc32)c1OC` (centres undefined) it is -0.98 (inactive).
Turning to `COc1ccc(-c2noc(COc3cc(C)cc(C)c3C)n2)cc1OC`, the z-score is 1.44 (inactive).
Take `COc1cc(C2CC(=O)Nc3c2cc(Br)c2ccccc32)ccc1O` (centres undefined): the z-score is -0.73 (inactive).
Consider `CCN1CCN(c2c(C(=O)c3ccccc3)cnc3cc4c(cc23)OCCO4)CC1`, for which the z-score was 2.74 (inactive).
Regarding `COc1cc(NC(=O)c2nn3c(C(F)(F)F)cc(-c4cccs4)nc3c2Cl)cc([N+](=O)[O-])c1`, the z-score is -3.72 (inactive).
For the compound `CN1CSC2=C(C#N)C(c3ccc(Br)cc3)CC(=O)N2C1` (centres undefined), the z-score is 1.4 (inactive).
For the compound `O=C(CSCc1cnn(-c2ccccc2)c1-n1cccc1)Nc1ccc2c(c1)OCCO2`, the z-score was -1.15 (inactive).
In the case of `S=C(Nc1cccnc1)N1CCCN(Cc2ccc(Cl)cc2Cl)CC1`, the z-score was 12 (active).
Regarding `O=C1CCCN1CCCn1c(=O)[nH]c2ccccc2c1=O`, the z-score is -0.94 (inactive).
The figure for `Cc1cc(OCC(=O)Oc2ccc(-n3cnnn3)cc2)cc(C)c1Cl` is 0 (inactive); for `CC1=C(c2cccc(Br)c2)S(=O)(=O)N=C1Nc1ccccc1C` it is -2.29 (inactive); for `Cc1ccc(S(=O)(=O)c2nc(S(=O)(=O)c3ccccc3)sc2NCc2ccccn2)cc1` it is 0.49 (inactive).
With `N#Cc1c(-c2ccccc2)nc(SCCCCOc2ccc(Cl)cc2)[nH]c1=O` the figure was 4.75 (active).
As for `CSc1nc(N/C=C(\C#N)C(=O)c2cccs2)n2nc(C)cc2n1`, the z-score was -0.94 (inactive).
In the case of `CC(C)CCNC(=O)C1CCC(CNc2c(N3CCC(C)CC3)c(=O)c2=O)CC1` (centres undefined), the z-score is -0.9 (inactive).
As for `COc1ccc(N2CSC3=C(C#N)C(c4cccc(Br)c4)CC(=O)N3C2)cc1` (centres undefined), the z-score was 4.67 (active).
On to `O=C(O)CSc1nc2ccccc2c(=O)n1Cc1ccco1`, for which the z-score was -1.25 (inactive).
For the compound `c1cc(CNCc2ccc3c(c2)OCO3)ccn1`, the z-score was -0.83 (inactive).
For `Cc1cc(C)c2c(n1)nn1c(C)c(CCC(=O)NCCCN3CCCC3=O)c(C)nc21`, the z-score is -0.15 (inactive).
Turning to `CCOC(=O)N1CCC(c2cc(=O)n(-c3ccccc3)[nH]2)CC1`, the z-score was 7.05 (active).
On to `Cn1c(C(=O)N2CCC(C(=O)N3CCN(c4ccccc4)CC3)CC2)cc2sccc21`, for which the z-score was -0.7 (inactive).
With `Cn1c(=O)n(C)c2cc(S(=O)(=O)Nc3ccc(F)cc3)ccc21` the figure was -0.14 (inactive); with `Cc1ccc2oc(-c3cccc(N4C(=O)c5cccnc5C4=O)c3)nc2c1`, 16 (active); with `CCOC(=O)N1CCN(S(=O)(=O)c2ccc(-n3cnnn3)cc2)CC1`, -0.58 (inactive).
As for `Cc1ccc2oc(-c3ccc(C)c(N)c3)nc2c1`, the z-score is -1.15 (inactive).
Turning to `CCOC(=O)c1c(CN(CC)CC)n(C)c2cc(Br)c(OC)cc12`, the z-score was -0.02 (inactive).
For the compound `Cn1c(=O)c2c(ncn2CC(=O)NCC2CCCO2)n(C)c1=O` (centres undefined), the z-score is -1.02 (inactive).
Regarding `CCOC(=O)N1CCN(c2c(NCCN3CCN(c4cccc(Cl)c4)CC3)c(=O)c2=O)CC1`, the z-score was -2.84 (inactive).
On to `O=S(=O)(NCc1ccccc1)c1ccc(-c2ccc(S(=O)(=O)NCc3ccccc3)cc2)cc1`, for which the z-score was -0.47 (inactive).
With `Cc1nc2c3ccccc3n3c(CCCC(=O)N4CCC(C(N)=O)CC4)nnc3n2n1` the figure was 0.97 (inactive); with `ONC(=Nc1ccc2c(c1)OCO2)C(=Nc1ccc2c(c1)OCO2)NO`, 20.3 (active).
In the case of `COc1ccc(C2CC(=O)N3CN(c4ccccc4OC)CSC3=C2C#N)c(OC)c1` (centres undefined), the z-score is 8.02 (active).
In the case of `CCOC(=O)c1c(NC(=O)Nc2cccc(Cl)c2)sc2c1CCCC2`, the z-score is -0.86 (inactive).
On to `CN1CCN(c2cc(NCCCC(=O)O)c3c4c(onc24)-c2ccccc2C3=O)CC1`, for which the z-score was 0.14 (inactive).
`COc1ccc(COC(=O)C2=C(C)NC3=C(C(=O)CCC3)C2c2ccc(Br)cc2)cc1` (centres undefined): the z-score is -0.5 (inactive).
In the case of `Cc1cc(C)cc(Nc2nccc(=O)[nH]2)c1`, the z-score is -2.01 (inactive).
